Screening results deposited in PubChem by National Center for Advancing Translational Sciences (NCATS).
Most compounds without a hit are left out; they make up all but 19% or so of the library.
HT1080 IDH1KD tx – qHTS for induction of synthetic lethality in tumor cells producing 2HG: qHTS for the HT-1080-IDH1KD cell line | HT-1080 IDH1 knockdown viability, ATP luminescence, 48 h | Potency, µM (doses to about 46.1 µM), without a hit: top-dose activity, negative = toxicity, hits mostly cytotoxic | 2% of 360,000 active | AID 686971, 2013;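 note: potency is the fitted concentration of half-maximal effect; 0% = DMSO wells and -100% = cell-free medium wells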
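Luminescent ATP read-out (CellTiter-Glo, 10 min at room temperature) after 48 h compound exposure at 37 °C gave viability of IDH1-knockdown HT-1080 cells. Activity was normalised to DMSO and cell-free wells, then fitted as concentration-response curves.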
IL1B secr inh – qHTS for Inhibitors of Inflammasome Signaling: IL-1-beta AlphaLISA Primary Screen; THP-1 LPS/ATP IL-1B secretion, AlphaLISA, 16 h; hits give low values; activity change, % at 57.5 µM; 4.7% of 360,000 active; AID 743279, 2014; in the data active = activity change below about -50%; inconclusive = mostly about -30% to -49%
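Secreted IL-1B measured by AlphaLISA bead assay after 16 h compound exposure of THP-1 cells; compounds (final up to 57.5 uM) added 1 h before LPS (250 ng/mL) and ATP (1.25 mM) stimulation; lower signal means less secretion.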
HT1080-NT tox – qHTS for induction of synthetic lethality in tumor cells producing 2HG: qHTS for the HT-1080-NT fibrosarcoma cell line. HT-1080-NT fibrosarcoma viability, CellTiter-Glo ATP luminescence, 48 h. Potency, µM (titrated, usually from 46.1 µM), for inactives: at the top dose activity, negative = less viability, most hits filed as cytotoxic. 1.6% of 360,000 active;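 note: NT is the 2HG producing partner of a matched IDH1 knockdown line; potency is the fitted concentration of half-maximal effect; 0% = DMSO-treated cells and -100% = media-only wells without cells; nearly all actives have a fitted effect of over 55% in size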
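Viability of the 2HG-overproducing fibrosarcoma line after 48 hours of compound exposure at 37 degrees C was determined by luminescence with CellTiter-Glo, and concentration-effect curves were then fitted and categorized.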
DT40 TDP1 CPT – qHTS for Inhibitors of human tyrosyl-DNA phosphodiesterase 1 (TDP1): qHTS in cells in presence of CPT | Potency, µM (top dose mostly 46.2 µM), without a hit: top-dose activity change, negative = growth inhibition, actives largely listed as inhibitors | chicken DT40 Tdp1-/-;hTDP1 cells + 20 nM CPT, ATP luminescence, 48 h | AID 686979, 2013 | 12% of 420,000 active; note: potency is the fitted concentration of half-maximal effect; nearly all actives have a fitted effect of over 55% in size
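Cell growth measured by CellTiter-Glo luminescence after a minimum 48 h, 37 C compound exposure with 20 nM CPT in Tdp1-knockout DT40 cells stably expressing hTDP1, seeded 400/well; qHTS titration format.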
uPA surface inh – qHTS for Inhibitors of Cell Surface uPA Generation; AID 540303, 2011; cell surface uPA generation assay, qHTS; 0.31% of 330,000 active; Potency, µM (titrated, usually from 38.3 µM), for the others: top-dose activity change, negative = inhibition, most hits filed as inhibitors; active = well fitted inhibition curve with a large enough effect; inconclusive = small, poorly fitted or top-dose-only effect; inactive = no such curve, though single readings can be large or run the other way; tested in mouse RAW 264.7 cells; note: potency is the fitted concentration of half-maximal effect; nearly all actives have a fitted effect of over 55% in size
DT40 TDP1 no CPT – qHTS for Inhibitors of human tyrosyl-DNA phosphodiesterase 1 (TDP1): qHTS in cells in absence of CPT. DT40 Tdp1-/- hTDP1 cells, no CPT, ATP luminescence, 48 h. Potency, µM (highest dose often 46.2 µM), inactives show at the top dose activity change, negative = growth inhibition, hits mostly inhibitors. 15% of 420,000 active. AID 686978, 2013; note: potency is the fitted concentration of half-maximal effect; nearly all actives have a fitted effect of over 55% in size
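Cells were dispensed at 400 per well, compounds added by pin tool, plates incubated ≥48 hr at 37 °C, then CellTiter-Glo added for 30 min at room temperature before luminescence reading. Line: DT40 Tdp1-/- complemented with hTDP1; camptothecin omitted.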
Active calls of the source: *; ? = inconclusive; / = no result shown; [ ] = dose if it differs, or a comment. Unless noted, calls come from the whole dose curve; as a rule, active = well fitted curve in the direction sought with a large enough effect; inconclusive = small, poorly fitted or top-dose-only effect, or another doubt; inactive = no such curve, though single readings can be large; an effect the other way counts as inactive or inconclusive. Unless noted, % is set by controls: 0 for no effect and ±100 for the full control effect.

SMILES	HT1080 IDH1KD tx	IL1B secr inh	HT1080-NT tox	DT40 TDP1 CPT	uPA surface inh	DT40 TDP1 no CPT
O=C(COCc1cc(-c2ccc3c(c2)OCO3)on1)NCc1ccc(F)cc1	/	/	/	?	/	-21%
CCOC(=O)[C@]12CCCC=C1N(Cc1ccc(Cl)cc1Cl)C(=O)[C@H](CC(=O)N1CCC(c3ccccc3)CC1)C2	?	0	-16%	16µM*	/	18µM*
CN1CCc2c1nc1ccccc1c2N (tested in a mixture with another compound)	-2%	-24	3%	12%	-1%	0%
Nc1sc2c(c1C(=O)NCCc1ccccc1)CCCC2	3%	-1	5%	?	/	15µM*
CCc1nc2ccc(C(=O)NCc3ccc(OC)cc3)cn2c1N(C)C(=O)Cc1ccccc1	-1%	12	14%	?	/	21µM*
CCOC(=O)c1ccc(CN(Cc2ccc(F)cc2)S(=O)(=O)c2ccc(F)c(C(=O)Nc3cc(Cl)ccc3OC)c2)cc1	/	/	/	6%	/	-2%
O=C(CCCCCn1c(=O)c2sccc2n(CC(=O)Nc2ccccc2F)c1=O)NCc1ccc2c(c1)OCO2	/	/	/	?	/	-22%
COc1ccc(NC(=O)c2cc(S(=O)(=O)Nc3ccc(OC)cc3)cs2)cc1	-5%	-12	-1%	?	-11%	29µM*
C=CCNc1ncnc2c1ncn2[C@H]1CN(Cc2cc(OC)c(OC)c(OC)c2)C[C@@H](CO)O1	0%	-12	19%	1%	/	-11%
CC1=CC(C)(C)N(C(=O)c2ccccc2)c2ccc(C)cc21	-5%	38	-1%	15µM*	8%	23µM*
CCCCCCSc1cc(-c2nc3ccc(C)cn3c2NCCCC)ccc1OC	-6%	-72*	-8%	?	14%	?
Cc1sc2nc(C(C)Nc3ccccc3N3CCOCC3)[nH]c(=O)c2c1C (centres undefined)	-14%	75	-4%	?	2%	15µM*
CCN(CC)C(=O)c1sc(N)c(C(=O)OC(C)C)c1C	-2%	22	1%	-22%	4%	-13%
Cc1ccc(C)c(NC(=S)NCC(c2ccccc2)N(C)C)c1 (centres undefined)	-2%	-19	-1%	3%	-1%	?
OC(c1ccc(Cl)c(Cl)c1)c1ncc(-c2ccccc2F)[nH]1 (centres undefined)	-30%	-6	-24%	?	/	?
CCCc1cc(=O)oc2cc(C)cc(OCC(=O)NCc3ccccn3)c12	-6%	14	0%	18µM*	-4%	-18%
CCOC(=O)C1=C[C@@H](C(C)C)N(S(=O)(=O)c2ccc(C)cc2)[C@H]1c1ccc(C(F)(F)F)cc1	-19%	44	-14%	?	/	12µM*
CCn1ncc([N+](=O)[O-])c1C(=O)Nc1c(C)nn(Cc2ccc(F)cc2)c1C	0%	6	0%	-2%	5%	-8%
Cn1c(=O)c2c(-c3ccccc3)n(-c3cc([N+](=O)[O-])ccc3O)cc2n(C)c1=O	10%	33	11%	-26%	/	-9%
CC(C(=O)N(C)c1ccccc1)N1CCN(C(=O)c2ccccc2)CC1 (centres undefined)	13%	-10	11%	16%	1%	-12%
